H9c2 protect: cardioprotection against H2O2-induced cell death, primary screen, uHTS, H9c2 cells, ATPLite luminescence; hit rate 0.63% among 360,000; protection from H2O2 cell death, % at 20 µM; H9c2 cardiomyocytes, H2O2 injury protection, 2 h;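 active = compounds giving at least 50% protection of heart cells from peroxide-induced death in the single-dose screen, raw or plate-pattern-corrected value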
Gli-Sufu block: Gli-Sufu pathway antagonists, primary screen, luciferase luminescence, Sufu-KO-LIGHT cells, uHTS | Sufu-KO-LIGHT fibroblasts, Gli luciferase reporter luminescence | inhibition, % at 5 µM | hit rate 0.74% among 340,000;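 active = inhibition above about 55%, limit read from the data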
NR2F2 inh: NR2F2 transcriptional activity inhibitors, primary screen, cell-based, luciferase reporter, HEK293T, luminescence. COUP transcription factor 2 (Homo sapiens), P24468. HEK293T NGFI-A luciferase reporter. hit rate 0.7% among 370,000. inhibition, % at 8.6 µM. AID 686940, 2013;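 active = inhibition above a per-plate cutoff, mean inhibition of test wells between control levels plus 3 SD, cut at about 38% in these data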;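 note: cells cotransfected with COUP-TFII expression vector driving the NGFI-A reporter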
Target sequence (P24468 whole entry, looked up): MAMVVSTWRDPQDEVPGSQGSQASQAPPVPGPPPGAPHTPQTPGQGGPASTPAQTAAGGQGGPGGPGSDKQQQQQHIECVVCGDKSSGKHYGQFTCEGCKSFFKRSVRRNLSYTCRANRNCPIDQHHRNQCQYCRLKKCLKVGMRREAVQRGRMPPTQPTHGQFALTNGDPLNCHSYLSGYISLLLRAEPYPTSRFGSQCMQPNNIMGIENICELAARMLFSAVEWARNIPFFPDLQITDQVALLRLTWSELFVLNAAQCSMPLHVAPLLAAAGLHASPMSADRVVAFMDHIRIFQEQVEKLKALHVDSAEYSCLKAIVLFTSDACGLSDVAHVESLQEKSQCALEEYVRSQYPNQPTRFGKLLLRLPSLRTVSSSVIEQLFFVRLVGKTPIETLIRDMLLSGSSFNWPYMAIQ
H9c2 TAG inh: inhibitors of triacylglycerol accumulation, primary screen, cell-based, uHTS, fluorescence, H9c2. H9c2 cells, Nile Red lipid (TAG) fluorescence; cells loaded with 200 µM oleic acid. AID 651582, 2012. inhibition, % at 12.5 µM. hit rate 0.66% among 230,000;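 active = pattern-corrected inhibition of lipid staining of at least 50% with the nuclear-stain viability signal not falling by more than 50%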
697 NFkB inh: inhibitors of PMA/ionomycin-induced NF-kB reporter, 697 cells, primary screen, B-cell NF-kB inhibitor project, cell-based, luminescence, uHTS | 697 B-cell NF-kB luciferase reporter, 16 h | inhibition, % at 4 µM | hit rate 0.33% among 330,000 | AID 435022, 2010; in the data active = inhibition above about 35%
Jurkat NFkB inh: inhibitors of induced NF-kB luciferase reporter, primary screen, TCR NF-kB activation inhibitor project, cell-based, luminescence, uHTS; hit rate 0.53% among 330,000; AID 435003, 2010; Jurkat, PMA/ionomycin-induced NF-kB luciferase reporter; inhibition, % at 4 µM; in the data active = inhibition above about 50%
Gli-Sufu confirm: Gli-SUFU pathway antagonists, confirmation, single concentration, luciferase luminescence, Sufu-KO-LIGHT cells | shares compounds with Gli-Sufu block | Gli luciferase reporter | inhibition, % at 5 µM | hit rate 40% among 2,500;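 active = mean inhibition at 5 µM reaching about 45%, limit read from the data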
Gli cytotox: cytotoxicity in Sufu-KO-LIGHT cells, confirmation, cytotoxicity control for Gli-SUFU antagonist project, cell-based, ATP luminescence, single concentration; shares compounds with Gli-Sufu block; cytotoxicity, % at 5 µM; hit rate 32% among 2,500; AID 651994, 2013;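 active = mean cytotoxicity at 5 µM above about 25%, limit read from the data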;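 note: cells exposed to compound overnight for roughly 16 to 18 hours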
Wnt3a counter: Wnt3a reporter signal inhibition, confirmation, counter-screen for Gli-SUFU antagonist project, Wnt-LIGHT cells, luminescence, single concentration | shares compounds with Gli-Sufu block | Wnt3a-driven luciferase reporter | inhibition, % at 6.25 µM | hit rate 20% among 2,500 | AID 651995, 2013;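 active = mean inhibition above about 25%, limit read from the data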
Numbers stand for hits; n = inactive; x = no result shown. Only some compounds are listed: those with a hit (about 2.6% of all), similar ones and a draw of the others.

SMILES	H9c2 protect	Gli-Sufu block	NR2F2 inh	H9c2 TAG inh	697 NFkB inh	Jurkat NFkB inh	Gli-Sufu confirm	Gli cytotox	Wnt3a counter
CCC1=Nc2cc(C(=O)NCc3ccco3)ccc2Sc2ccc(C)cc21	n	57.4	n	x	x	x	62.2	59.0	n
CCCCCC[C@@H](CC)CN(C(=O)Oc1ccccc1)c1ccccc1	x	x	n	x	x	x	x	x	x
COC(=O)c1cc(-c2cccc3c2sc2ccccc23)c(=O)n2c1CCC2	x	x	n	x	x	x	x	x	x
COc1cc(S(=O)(=O)NCCOC23CC4CC(CC(C4)C2)C3)c(OC)cc1Cl	n	n	n	x	n	n	x	x	x
O=c1[nH]nc(Cc2ccc3ccccc3n2)c2ccccc12	n	n	n	x	n	n	x	x	x
O=C(NCCOC(=O)c1ccc(C(=O)OCCNC(=O)c2ccccc2)o1)c1ccccc1	n	n	n	n	n	n	n	n	n
c1ccc(-c2cc3c(ccc4nonc43)nn2)cc1	n	n	n	n	n	n	x	x	x
Cc1ccc(-c2cn(-c3ccc(OC(F)F)cc3)c3[n+]2CCCCC3)cc1	n	83	n	n	n	n	86	41	n
CC1Cc2cc(S(=O)(=O)N3CCN(c4ccc(Cl)cc4)CC3)ccc2N1C(=O)C1CC1 (stereo not drawn)	n	n	n	x	n	n	x	x	x
COC(=O)c1cc(S(=O)(=O)N2CCN(c3cccc(C(F)(F)F)c3)CC2)cn1C	x	x	n	x	x	x	x	x	x
CCc1ccc2c(c1)CCCN2C(=O)c1ccccc1C(=O)O	n	n	n	x	n	n	n	n	n
CCOC(=O)C1(CCOc2ccccc2)CCN(Cc2ccc(OC)c(COC)c2)CC1	n	57	n	n	n	n	n	n	n
Cc1ccc(NC(=O)Nn2cnnc2)c(C)c1	n	55	n	n	n	n	n	n	n
CCC(C)[C@H](NC(=O)N1CC(=O)Nc2ccccc21)C(=O)Nc1nccs1 (stereo partly drawn)	n	60	n	x	n	n	n	26	n
CC(=O)Nc1cccc(-c2csc(Nc3cc(C)ccn3)n2)c1	n	n	n	x	n	n	x	x	x
CC(C)(C)NC(=O)CN(C(=O)CCC(=O)Nc1nccs1)c1cccc(C(F)(F)F)c1	n	n	n	x	n	n	n	n	n
O=c1c2ccccc2c(/C=N/c2ncn[nH]2)c(O)n1Cc1ccccc1	n	n	n	n	n	n	x	x	x
Cc1ccc(C)c(NC(=S)NC2CC3CCC(C2)N3Cc2ccco2)c1 (stereo not drawn)	n	76	n	x	n	n	n	n	n
COc1ccc(S(=O)(=O)NC2CCCCCC2)cc1C(N)=O	n	63.1	n	n	n	n	n	n	n
CCCCCCCC[n+]1c(C)n(-c2ccccc2)c2ccc(NC(C)=O)cc21	n	76	n	n	n	n	78	31	n
COc1ccc2c(c1)CCCN2C(=O)C1CCCN(S(=O)(=O)c2ccc(Br)s2)C1 (stereo not drawn)	x	x	n	x	x	x	x	x	x
CCOc1cc(C(=S)N2CCOCC2)ccc1OS(=O)(=O)c1ccc(OC)cc1	n	n	n	x	n	n	x	x	x
O=C(NC1CCCC1)C(c1ccncc1)N(Cc1ccccc1)C(=O)Cc1cccs1 (stereo not drawn)	n	n	n	x	n	n	x	x	x
COc1ccc(NS(=O)(=O)c2cccc(NC(=O)c3ccc(S(=O)(=O)N4CCCCCC4)cc3)c2)cc1	n	61	x	x	n	n	63	n	28

From PubChem BioAssay
